This passage reports growth results from PubChem BioAssay (NCI).

Each structure is given as a SMILES string. The panel holds about 83,000 compounds, 20% with a hit somewhere; the sample as a whole holds those more often.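 Interpretation: 100, growth as untreated; towards 0, rising growth inhibition; 0, no net growth; 0 to -100, cell death. Compounds scoring below 10 were considered active.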 A number with no mark means an inactive call. Calls of active or inactive are those of the source.

Some test systems named below: SK-MEL-2 melanoma; EKVX NSCLC; SN12C renal; UO-31 renal; TK-10 renal; ACHN renal; CAKI-1 renal; A498 renal; CCRF-CEM leukemia; MOLT-4 leukemia.
Holding throughout (experiment): NCI-60 one-dose screen, 48 h (100 = growth as untreated, 0 = no growth, -100 = all killed)
Common to all, as to conditions: 10 µM unless noted

As for `COc1ccc2c(c1)c(/C=N/Nc1ccc3ccccc3n1)cn2C`, the growth with SK-MEL-2 melanoma was 81.8%; in the test with EKVX NSCLC, 53.1%; with SN12C renal, -71.7% (active); in the test on UO-31 renal, -31.3% (active); with TK-10 renal, 43.4%; with ACHN renal it was -85.4% (active). Also, the growth in the test on CAKI-1 renal was -45.4% (active); in the test with A498 renal, 83.3%; in the test on CCRF-CEM leukemia it was 10.8%; in the test with MOLT-4 leukemia it was -27.4% (active).
Regarding `O=C(COc1ccc(NC(=O)Nc2ccc(Cl)c(Cl)c2)cc1)N=Nc1c(O)[nH]c2ccccc12`, the growth in the test with SK-MEL-2 melanoma was -41.9% (active); in the test on EKVX NSCLC it was 18.6%; in the test on UO-31 renal it was 87.5%; in the test with TK-10 renal it was 30.5%; in the test on ACHN renal, 36.9%; with CAKI-1 renal, 15.6%. In addition, the results for the growth with A498 renal, with CCRF-CEM leukemia and with MOLT-4 leukemia were -53.6% (active), 37.3% and 1.27% (active), respectively.
`COc1ccc(NC(=O)Cn2c3c(sc2=O)[C@H]2[C@@H](O)[C@@H](O)[C@H](O)[C@@H]2CS3)cc1`: the growth in the test on SK-MEL-2 melanoma is 101%; with EKVX NSCLC, 97.4%; with SN12C renal, 98.8%; in the test with UO-31 renal it was 90.2%; in the test on TK-10 renal, 112%; in the test on ACHN renal it was 96.6%. For the same compound, the growth is 97.2% in the test with CAKI-1 renal, 111% in the test on A498 renal and 108% in the test with MOLT-4 leukemia.
Regarding `C#CCOc1cc(N(CC)CC)ccc1C(C(=O)NC(C)(C)C)N(C(=O)C1CCc2cc(F)ccc2O1)c1cc(C)cc(C)c1` (centres undefined), the growth is -14.6% (active) with SK-MEL-2 melanoma; 33.3% with EKVX NSCLC; 23.2% in the test with UO-31 renal; 50.3% in the test on TK-10 renal; 22.7% in the test on ACHN renal; 27.9% in the test on CAKI-1 renal. Moreover, the growth was 45.8% in the test with A498 renal, 36.3% in the test with CCRF-CEM leukemia and 16% in the test with MOLT-4 leukemia.
With `Cc1cc(N=C2NC(=O)CS2)n[nH]1`, the growth with SK-MEL-2 melanoma is 98.7%; in the test with EKVX NSCLC it was 72.7%; in the test with UO-31 renal, 79.3%; with TK-10 renal, 108%; in the test on ACHN renal, 102%; in the test with CAKI-1 renal it was 95.9%. In addition, in the test with A498 renal, the growth was 124%.
Regarding `COc1cc(C2CC(c3cc(OC)c(OC)c(OC)c3)=Nc3c(N)nc(N)nc3N2)ccc1Oc1nc(NCCO)nc(N2CCOCC2)n1` (centres undefined), the growth is 105% in the test on SK-MEL-2 melanoma; 84.3% in the test with EKVX NSCLC; 84.1% with UO-31 renal; 120% in the test on TK-10 renal; 101% in the test with ACHN renal; 80.8% in the test with CAKI-1 renal. The growth in the test on A498 renal is 105%; in the test on CCRF-CEM leukemia, 102%; in the test with MOLT-4 leukemia, 96.7%.
Regarding `CNC(=O)c1cccc(NC(=O)c2ccc3c(c2)nnn3/C(C#N)=C/c2ccccn2)c1`, the growth is -60.7% (active) in the test on SK-MEL-2 melanoma; -30.5% (active) in the test on EKVX NSCLC; -15.8% (active) with SN12C renal; -7.22% (active) in the test on UO-31 renal; -25.4% (active) in the test with TK-10 renal; -24.2% (active) in the test with ACHN renal. Besides, the growth is 25.7% in the test on CAKI-1 renal, 115% in the test on A498 renal, -24.5% (active) with CCRF-CEM leukemia and -19.2% (active) in the test with MOLT-4 leukemia.
As for `COc1ccc(C(=O)/C=C/c2ccc(OC)c(OCc3ccccc3)c2)cc1OC`, the growth is 55.8% with SK-MEL-2 melanoma; 25.2% with EKVX NSCLC; 7.92% (active) in the test with SN12C renal; 19.3% in the test on UO-31 renal; 20.5% in the test with TK-10 renal; 21.8% with ACHN renal. Moreover, the growth is 39.4% in the test on CAKI-1 renal, 108% with A498 renal, 12.9% in the test on CCRF-CEM leukemia and 8.07% (active) in the test with MOLT-4 leukemia.
In the case of `COc1cc(OC)c2c3nc4cc(C)c(C)cc4nc3n(CCN(C)C)c2c1`, the growth was 101% in the test with SK-MEL-2 melanoma; 89.9% in the test on EKVX NSCLC; -48.8% (active) in the test with SN12C renal; -68.6% (active) in the test with UO-31 renal; 147% in the test on TK-10 renal; 47.3% in the test with ACHN renal. Further, the growth in the test on CAKI-1 renal is 50.5%; in the test with A498 renal, 105%; in the test on MOLT-4 leukemia, 10.4%.
Turning to `CCN1CCN(Cc2ccc(C(=O)Nc3cccc(C#Cc4cccc5[nH]nc(N)c45)c3)cc2C(F)(F)F)CC1`, the growth was -80.7% (active) with SK-MEL-2 melanoma; -93.1% (active) in the test with EKVX NSCLC; -94.2% (active) in the test on UO-31 renal; -94.2% (active) in the test with TK-10 renal; -98.2% (active) in the test with ACHN renal; -91.7% (active) with CAKI-1 renal. The results for the growth in the test with A498 renal and with CCRF-CEM leukemia were -84.6% (active) and 3.6% (active), respectively.
Regarding `Cc1ccccc1[C@H]1C(C(=O)c2ccc(Cl)cc2)C2(N[C@@H]1c1ccccc1)C(=O)Nc1ccc(Cl)cc12` (some centres undefined), the growth in the test with SK-MEL-2 melanoma was -64% (active); in the test on EKVX NSCLC it was -20.6% (active); in the test on SN12C renal, -95.4% (active); in the test on UO-31 renal, 0.337% (active); with TK-10 renal, 9% (active); in the test on ACHN renal, -9.02% (active). The growth with CAKI-1 renal is 8.92% (active); in the test on A498 renal, 50%; in the test with CCRF-CEM leukemia it was -14.9% (active); in the test on MOLT-4 leukemia, -17.5% (active).
`CC(=O)Nc1ccc(-n2cnc3ccc(-c4ccc(O)cc4)cc32)cc1`: the growth is 50.7% with SK-MEL-2 melanoma; 54.8% in the test with EKVX NSCLC; 29.3% in the test with SN12C renal; 46.2% in the test on UO-31 renal; 89.9% with TK-10 renal; 24.7% in the test on ACHN renal. Also, the growth with CAKI-1 renal was 29.9%; in the test with A498 renal, 92.8%; with CCRF-CEM leukemia it was 30.2%; with MOLT-4 leukemia, 11.3%.
On to `O=c1[nH]c2ccccc2cc1CSc1nccc(-c2ccc3ccccc3c2)n1`, for which the growth in the test on SK-MEL-2 melanoma was 84.5%; in the test with EKVX NSCLC, 49.4%; with UO-31 renal it was 78.6%; in the test with TK-10 renal it was 83%; in the test on ACHN renal, 95.8%; in the test on CAKI-1 renal it was 56.6%. For the same compound, the values for the growth in the test with A498 renal, in the test on CCRF-CEM leukemia and with MOLT-4 leukemia were 114%, 33.1% and 21.9%, respectively.
For `COc1ccc(-c2nc3cc(C)ccc3n2CC(=O)N=Nc2c(O)[nH]c3ccc(OC)cc23)cc1`, the growth in the test on SK-MEL-2 melanoma was -14% (active); in the test with EKVX NSCLC, -25.5% (active); with SN12C renal, -95.1% (active); in the test with UO-31 renal it was -29.4% (active); in the test on TK-10 renal, -3.46% (active); with ACHN renal it was -73.9% (active). Further, the growth in the test on CAKI-1 renal is -51.3% (active); in the test on A498 renal, 52.3%; with CCRF-CEM leukemia, 38.5%; in the test on MOLT-4 leukemia, -46.2% (active).
